# Most compounds without a hit are left out; they make up all but 4.3% or so of the library.
# esBAF inh: SWI/SNF esBAF complex inhibition; mouse ES cells, Bmi1-luciferase knock-in reporter, 24 h; 100% = twice the neutral-well signal; reporter increase, % at 12.5 µM; 2% of 350,000 active; in the data active = activation above about 40%; inconclusive = no clear call, values can overlap the other calls;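 also: a rise in the Bmi1 reporter signal indicates esBAF inhibition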
# SMARCA2 act: SMARCA2 function activation, primary screen | AID 652017 | MG213 cells, MMTV-luciferase reporter, dexamethasone, overnight | activation, % at 9.1 µM | 1% of 370,000 active; in the data active = activation above about 7.8%
# MITF TRPM1 HTS: activators of MITF-driven TRPM1 promoter activity in SK-MEL-5 cells. SK-MEL-5 TRPM1-promoter luciferase, 24 h; % of positive control, neutral wells = 0. activation, % at 12.5 µM. 0.75% of 300,000 active. AID 588334;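 active = mean activation of at least 80% with every replicate also reaching 80%; inconclusive = mean reaches 80% but some replicate falls short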
# HSF1 activator: increases HSF-1 driven luciferase reporter signal; 1.7% of 300,000 active; AID 504408; activation, % at 9 µM; NIH3T3-HGL HSF-1 luciferase reporter, MG132, 8 h; 100% = twice DMSO control signal;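 active = mean replicate activation of at least 50% with a set share of replicates each reaching 50%; inconclusive = only one of those two conditions met; inactive = mean below 50% and too few replicates reaching it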
# HSF1 inhib: HSF1 inhibition | NIH3T3-HGL HSE-luciferase, MG132-induced, luminescence 8 h; hits give low values | activity change, negative = inhibition, % at 7.5 µM (by protocol) | 0.77% of 300,000 active;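 active = more than half of replicate wells show activity change below -50%, luminescence cut by over half; inconclusive = some wells, but at most half, below -50%; inactive = no replicate well below -50%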;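 also: luciferase reports HSF-1 transcriptional activity via heat shock element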
# Wnt bcat act: activators of Wnt/beta-catenin signaling; activation, % at 9.35 µM; Wnt/beta-catenin reporter cell assay, activator, plate reader; 1.2% of 300,000 active; in the data active = activation above about 30%, passing the limit was not always enough; inconclusive = no clear call, values can overlap the other calls
# A number is an active result; – = inactive; ? = inconclusive; · = not tested or not shown.
SMILES,esBAF inh,SMARCA2 act,MITF TRPM1 HTS,HSF1 activator,HSF1 inhib,Wnt bcat act
Clc1ccc(-c2nnc(-c3cccnc3)o2)cc1,47,–,·,–,–,–
COc1ccc(/C=N/n2c(-c3cc(C)[nH]n3)n[nH]c2=S)cc1OC,·,–,·,–,-74,–
CC(=O)c1ccc(NC(=S)NCCc2ccc(S(N)(=O)=O)cc2)cc1,–,–,–,–,–,–
Cc1ccc(Nc2nc(NCCCN3CCOCC3)nc(N)c2[N+](=O)[O-])cc1,·,–,–,69,–,–
C[C@@H]1CN([C@@H](C)CO)S(=O)(=O)c2ccc(C3=CCCC3)cc2O[C@H]1CN(C)C(=O)c1cnccn1,–,·,·,·,·,·
O=C(Oc1ccccc1C(=O)N1CCOCC1)c1cccc(Br)c1,–,–,–,–,–,–
Cc1cc(C)nc(NC(=O)c2ccc(Br)cc2)n1,–,–,–,–,–,–
CC(=O)Oc1ccc(C)cc1-n1nc2ccccc2n1,–,–,·,–,–,77
C[C@@H]1CN([C@H](C)CO)C(=O)CCCn2nncc2CO[C@H]1CN(C)C(=O)Nc1ccc(-c2cccs2)cc1,–,·,·,·,·,·
Cc1nn(-c2ccccc2)c(Cl)c1/C=N/NC(=O)OC(C)(C)C,·,–,–,–,–,34
OC(c1cccc(F)c1)c1ncc(-c2ccc3ccccc3c2)[nH]1 (centres undefined),73.6,–,·,·,·,–
CC(C)(C)c1ccc(C(=O)c2c[nH]c(C(=O)NCCCn3ccnc3)c2)cc1,·,–,–,–,–,·
CCCn1c(SCC(=O)NC2CCCCC2)nnc1-c1ccncc1,–,–,–,–,–,54
Cc1ccc(NC(=O)Nc2ccc([N+](=O)[O-])cc2)nc1,–,–,–,–,–,–
CCc1nc2ccc(C(=O)O)cc2nc1CC,·,–,–,–,-68.6,–
Cc1csc(-c2cnn(-c3ccccc3)c2NC(=O)c2cccc(C(F)(F)F)c2)n1,·,–,–,81,–,–
CNC[C@H]1OCCCC[C@H](C)Oc2ccc(NS(=O)(=O)c3ccc(OC)cc3)cc2C(=O)N([C@@H](C)CO)C[C@H]1C,–,·,·,·,·,·
O=C(C[C@H]1C[C@@H]2c3cc(NC(=O)Nc4ccc(C(F)(F)F)cc4)ccc3O[C@@H]2[C@H](CO)O1)NCc1ccccn1,–,·,·,·,·,·
CCCc1cn(CC[C@@H]2CC[C@@H](NC(=O)C3CCCC3)[C@@H](CO)O2)nn1,–,·,·,·,·,·
C#CCN1N=C(c2ccc(C)cc2)CSC1=O,–,–,·,–,–,–
COc1ccc(CCNC(=O)CSc2nc3ccsc3c(=O)n2Cc2ccccn2)cc1OC,42.9,–,·,·,·,–
COc1cccc(OCc2cc(C(=O)N(C)Cc3nccn3C)no2)c1,69.1,–,?,–,–,–
Cc1cc(Cl)c2oc(C(=O)NCCN3CCCCC3CO)c(C)c2c1 (centres undefined),–,–,–,–,–,–
COc1cccc(OCc2cc(C(=O)N(C)CCOc3ccc(C)cc3)no2)c1,67.4,–,–,57.1,–,–
CC(=O)c1cccc(Nc2c3c(nc4ccccc24)CCC3)c1,–,–,–,–,–,–
SMILES,esBAF inh,SMARCA2 act,MITF TRPM1 HTS,HSF1 activator,HSF1 inhib,Wnt bcat act
C/C(=N\NC(=O)C(N)=O)c1ccc(NC(=O)c2cccs2)cc1,·,–,–,–,–,–
CCOC(=O)C(=Cc1ccc(OCc2ccc([N+](=O)[O-])cc2)c(OC)c1)C(=O)OCC,·,–,–,77,–,·
C[C@@H]1CCCCO[C@@H](CN(C)C(=O)CCCN(C)C)[C@H](C)CN([C@H](C)CO)C(=O)c2cc(NC(=O)Nc3ccc(C(F)(F)F)cc3)ccc2O1,–,·,·,·,·,·
O=C(Nc1nc2ccccc2[nH]1)c1ccc([N+](=O)[O-])cc1,·,–,–,61,–,–
Cc1ccc(C)c(NC(=O)c2cc3ccccn3n2)c1,–,–,–,–,–,50
CCN(CC)S(=O)(=O)c1cccc(-c2nnc(SCC(N)=O)n2CCc2ccccc2)c1,–,–,–,–,-60,–
CCOC(=O)c1c(N2C(=O)C=CC2=O)sc(C)c1C,–,·,–,55.0,–,·
CC(=O)Nc1cncc(-c2cnn(CC(C)C)c2)n1,–,–,·,·,·,–
O=C(Nc1ccccc1)C(=O)Nc1ccccn1,–,8.0,–,–,–,–
Cc1cc2nc(Sc3c([N+](=O)[O-])nc(C)n3Cc3ccccc3)[nH]c2cc1C,·,–,–,95,–,–
CCOC(=O)c1cc(CC)sc1/N=C/C1=C(O)CCCC1=O,–,–,–,–,-54,–
O=C(Nc1ncccn1)c1ccc([N+](=O)[O-])cc1,·,–,–,–,–,–
COc1ccc(S(=O)(=O)Nc2ccc3c(c2)CC(=O)N([C@@H](C)CO)C[C@@H](C)[C@@H](CN(C)Cc2ccc(-c4ccccc4)cc2)O3)cc1,–,·,·,·,·,·
O=C(CSc1nc2ccccc2c(=O)n1NC(=O)c1ccccc1)c1ccccc1,–,–,–,–,–,·
CO[C@@H]1CN(C)C(=O)c2cc(NC(=O)Nc3ccc(C(F)(F)F)cc3)ccc2OC[C@@H](C)NC[C@@H]1C,–,·,·,·,·,·
CCOC(=O)Cc1c(C)nc2c(-c3ccc(Cl)cc3)cnn2c1C,–,–,–,–,–,–
CC(=Nc1ccccc1)C1=C(O)CCCC1=O,–,–,–,63,–,–
CN1C(=O)c2cc(NC(=O)c3ccccc3)ccc2OC[C@@H]2O[C@@H](CC(=O)NCC3CC3)CC[C@@H]21,–,·,·,·,·,·
OCCN(Cc1ccccc1)Cc1ncccc1O,–,–,–,·,·,–
COCCNC(=O)/C(C#N)=C/c1cc(C)n(C2CCCCC2)c1C,·,–,91,–,–,–
Cc1onc(-c2ccccc2Cl)c1C(=O)NCC1CCCO1 (centres undefined),–,–,–,–,–,·
O=c1ncn(-c2cccc(Cl)c2)c2ccccc12,·,–,–,–,–,43.6
CCN(CC)c1ccc(/C=N/Nc2nn[nH]n2)cc1,–,–,–,–,–,–
Cc1ccc2oc(=O)c(/C=C(\O)c3cccs3)nc2c1,·,–,·,118.8,–,35.2
CCCc1nnc(NC(=O)c2cccc(OC)c2)s1,–,–,86.1,–,–,–
CC(C)NC(=O)Nc1ccc2c(c1)C(=O)N([C@H](C)CO)C[C@H](C)[C@@H](CN(C)S(=O)(=O)c1cccs1)OCCCC[C@H](C)O2,–,·,·,·,·,·
NCCc1nnc(SCc2ccccc2F)o1,–,–,·,–,–,–
CC(=O)Nc1ccc(NC(=O)Nc2cccc(Cl)c2)cc1,–,–,–,–,–,–
CC(C)c1ccc(NC(=O)C[C@H]2CC[C@H]3[C@@H](COc4ccc(NC(=O)Nc5ccc(F)c(F)c5)cc4C(=O)N3C)O2)cc1,–,·,·,·,·,·
